{"source": "PubChem BioAssay (NCATS)", "note": "Inconclusive results are not listed. Unmarked numbers belong to inactive results. Calls of active or inactive are those of the source. Calls come from the whole dose curve; as a rule, active = well fitted inhibition curve with a large enough effect; inconclusive = small, poorly fitted or top-dose-only effect; inactive = no such curve, though single readings can be large or run the other way. % is set by controls: 0 for no effect and ±100 for the full control effect; potency is the fitted concentration of half-maximal effect.", "data": [{"target": "Cytochrome P450 2C9 (Homo sapiens) (UniProt P11712)", "sequence (P11712 whole entry, looked up)": "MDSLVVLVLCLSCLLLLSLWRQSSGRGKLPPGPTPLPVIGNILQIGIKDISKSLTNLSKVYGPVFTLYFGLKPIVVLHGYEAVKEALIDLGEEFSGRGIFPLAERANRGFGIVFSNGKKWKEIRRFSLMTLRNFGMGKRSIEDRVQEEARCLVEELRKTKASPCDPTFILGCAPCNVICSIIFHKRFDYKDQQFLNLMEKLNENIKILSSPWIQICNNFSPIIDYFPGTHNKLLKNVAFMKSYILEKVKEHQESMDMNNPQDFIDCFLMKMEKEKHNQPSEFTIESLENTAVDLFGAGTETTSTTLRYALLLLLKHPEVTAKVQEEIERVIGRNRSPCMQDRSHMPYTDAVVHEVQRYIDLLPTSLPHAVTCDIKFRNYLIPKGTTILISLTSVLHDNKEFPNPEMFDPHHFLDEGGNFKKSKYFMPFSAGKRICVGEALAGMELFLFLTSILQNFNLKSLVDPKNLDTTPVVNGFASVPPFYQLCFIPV", "assay": "qHTS Assay for Inhibitors and Substrates of Cytochrome P450 2C9 (AID 883); note: nearly all actives have a fitted effect of over 60% in size", "conditions": "recombinant CYP2C9, luciferin-H luminescence, 60 min; series mostly up to 57.1 µM; activity change, negative = inhibition: at the top concentration", "method": "NIH Molecular Libraries Screening Centers Network [MLSCN] NIH Chemical Genomics Center [NCGC] MLSCN Grant: None NCGC Assay Overview: The P450 gene superfamily is involved in the metabolism and clearance of xenobiotics. This assay used human CYP2C9 to measure the hydroxylation of deoxyluciferin (Luciferin-H; P450 Glo-Buffer) to luciferin. The luciferin is then measured by luminescence after the addition of a luciferase detection reagent. Luciferin-H concentration in the assay was equal to its Michaelis constant KM for CYP2C9. Inhibitors and some substrates limit the production of luciferin, and decrease measured luminescence.\nNCGC Assay Protocol Summary: Two uL of enzyme and substrate mix (final concentrations: 10nM CYP2C9, 100uM Luciferin-H, 25mM KPO4) were dispensed into a white, solid bottom 1536-well microtiter plate. 23nL of compound was transferred by a pin tool. The plate was incubated at 37C for 10 min. Two uL of an NADPH regeneration solution (Promega supplied reagent) was dispensed and the reaction was allowed to continue for 60 min at 37C. Then the reaction was stopped by reconstituted P450 Glo-Buffer. After another 20 min of incubation the plate was read on the ViewLux (Perkin Elmer) at 60 sec exposure and 2x2 binning. This protocol was carried out with Promega-Glo reagents and further information can be found at http://www.promega.com/tbs/tb325/tb325.pdf. Data were normalized to the to AC100 inhibition (57uM sulphaphenazole). Keywords: P450, CYP2C9, Luciferase, MLSMR, MLSCN, NIH Roadmap, qHTS, NCGC", "units": {"activity change, negative = inhibition": "%"}, "values": [{"smiles": "O=c1cc(-c2ccc(O)c(O)c2)oc2cccc(O)c12", "Potency": "7.94 µM (active)"}, {"smiles": "CC(C)c1cccc2c([Si](C)(C)C)c3c(nc12)-c1cccc(=O)n1C3", "Potency": "2 µM (active)"}, {"smiles": "CC(C)[C@@H](CC(=O)N[C@@H]1CCNC[C@H]1C(=O)N[C@H](CC(=O)N[C@@H](CCC(=O)O)CC(=O)O)Cc1c[nH]c2ccccc12)NC(=O)C[C@H](Cc1ccccc1)NC(=O)[C@@H]1CCCC[C@H]1N", "activity change, negative = inhibition": -2.01}, {"smiles": "CC(C)C[C@@H](CC(=O)N[C@@H](CCC(=O)O)CC(=O)O)NC(=O)[C@@H]1CNCC[C@H]1NC(=O)C[C@@H](NC(=O)C[C@H](Cc1c[nH]c2ccccc12)NC(=O)[C@@H]1CCCC[C@H]1N)C(C)C", "activity change, negative = inhibition": -14.3}, {"smiles": "NCCC[C@@H](CC(=O)N[C@@H]1CCCC[C@H]1C(=O)N[C@H](CC(=O)N[C@@H](CCC(=O)O)CC(=O)O)Cc1c[nH]c2ccccc12)NC(=O)C[C@H](Cc1c[nH]c2ccccc12)NC(=O)[C@@H]1CNCC[C@H]1N", "activity change, negative = inhibition": -7.39}, {"smiles": "CCCCCCCCCCCCCCCCCC(=O)NC[C@@H](COP(=O)([O-])OCC[N+](C)(C)C)OCC", "activity change, negative = inhibition": -85.1}, {"smiles": "COC(=O)[C@@]1(Cc2ccccc2)[C@H]2c3cc(C(=O)N4CCCC4)n(Cc4cccc5ccccc45)c3C[C@H]2CN1C(=O)c1ccccc1", "Potency": "0.251 µM (active)"}, {"smiles": "Cc1ccc2oc(-c3ccccc3)c(O)c(=O)c2c1", "activity change, negative = inhibition": 7.1}, {"smiles": "C[C@@H]1C[C@@]2(C)Oc3ccccc3[C@H]3OC[C@]1(COC(=O)Nc1ccccc1)[C@@H](C)[C@@H]32", "Potency": "20 µM (active)"}, {"smiles": "CC(C)[C@@H](CC(=O)N[C@@H]1CCNC[C@H]1C(=O)N[C@H](CC(=O)N[C@@H](CCC(=O)O)CC(=O)O)Cc1c[nH]c2ccccc12)NC(=O)C[C@H](CO)NC(=O)[C@@H]1CCCC[C@H]1N", "activity change, negative = inhibition": -23.2}, {"smiles": "COc1cc2c(cc1OC)C(=O)N(C)CC2", "activity change, negative = inhibition": -12.2}, {"smiles": "CCN1CCC[C@@H]1CNC(=O)c1c(OC)ccc(I)c1O", "activity change, negative = inhibition": 6.42}, {"smiles": "CC(C)C[C@@H](CC(=O)N[C@@H](CCC(=O)O)CC(=O)O)NC(=O)[C@@H]1CNCC[C@H]1NC(=O)C[C@H](CCCN)NC(=O)C[C@H](Cc1c[nH]c2ccccc12)NC(=O)[C@@H]1CCCC[C@H]1N", "activity change, negative = inhibition": -20.9}, {"smiles": "O=c1ccn([C@H]2O[C@H](CO)[C@@H](O)[C@@H]2O)c(=O)[nH]1", "activity change, negative = inhibition": 3.95}, {"smiles": "COc1cc2oc(-c3ccccc3)cc(=O)c2cc1OC", "activity change, negative = inhibition": 61.1}, {"smiles": "NCCC[C@@H](CC(=O)N[C@@H]1CCNC[C@H]1C(=O)N[C@H](CC(=O)N[C@@H](CCC(=O)O)CC(=O)O)Cc1ccccc1)NC(=O)C[C@H](Cc1c[nH]c2ccccc12)NC(=O)[C@@H]1CNCC[C@H]1N", "activity change, negative = inhibition": -11.1}, {"smiles": "CC(C)C[C@@H](CC(=O)N[C@@H](CCC(=O)O)CC(=O)O)NC(=O)[C@@H]1CCCC[C@H]1NC(=O)C[C@H](CCCN)NC(=O)C[C@H](Cc1c[nH]c2ccccc12)NC(=O)[C@@H]1CNCC[C@H]1N", "activity change, negative = inhibition": -36.9}, {"smiles": "NCCC[C@@H](CC(=O)N[C@@H]1CCCC[C@H]1C(=O)N[C@H](CC(=O)N[C@@H](CCC(=O)O)CC(=O)O)Cc1c[nH]c2ccccc12)NC(=O)C[C@H](Cc1ccccc1)NC(=O)[C@@H]1CCCC[C@H]1N", "activity change, negative = inhibition": 21.9}, {"smiles": "CC1(NC[C@@H](O)COc2cccc3[nH]ccc23)CCC(C(C)(C)NC(=O)CBr)CC1", "note": "(stereo not given in full)", "activity change, negative = inhibition": -6.63}, {"smiles": "COc1ccc2c(=O)cc(-c3ccc(O)cc3)oc2c1", "Potency": "6.31 µM (active)"}, {"smiles": "NCCC[C@@H](CC(=O)N[C@@H]1CCNC[C@H]1C(=O)N[C@H](CC(=O)N[C@@H](CCC(=O)O)CC(=O)O)Cc1c[nH]c2ccccc12)NC(=O)C[C@H](Cc1c[nH]c2ccccc12)NC(=O)[C@@H]1CCCC[C@H]1N", "activity change, negative = inhibition": -8.59}, {"smiles": "Nc1ccccc1C(=O)C[C@@H](N)C(=O)O", "activity change, negative = inhibition": -5.74}, {"smiles": "NCCC[C@@H](CC(=O)N[C@@H]1CCNC[C@H]1C(=O)N[C@H](CC(=O)N[C@@H](CCC(=O)O)CC(=O)O)Cc1c[nH]c2ccccc12)NC(=O)C[C@H](CO)NC(=O)[C@@H]1CCCC[C@H]1N", "activity change, negative = inhibition": -17.5}, {"smiles": "CC(C)C[C@@H](CC(=O)N[C@@H](CCC(=O)O)CC(=O)O)NC(=O)[C@@H]1CNCC[C@H]1NC(=O)C[C@H](CCCN)NC(=O)C[C@H](CO)NC(=O)[C@@H]1CCCC[C@H]1N", "activity change, negative = inhibition": -24.8}, {"smiles": "Nc1ccccc1C#Cc1ccccc1", "Potency": "7.94 µM (active)"}, {"smiles": "O=c1cc(-c2ccccc2O)oc2c1ccc1ccccc12", "activity change, negative = inhibition": 5.28}, {"smiles": "C=C(CO)[C@H]1Cc2c(ccc3c2O[C@H]2COc4cc(OC)c(OC)cc4[C@@H]2C3=O)O1", "activity change, negative = inhibition": -20}, {"smiles": "C[C@@H](C(=O)Nc1ccc2ccccc2c1)[C@H]1C[C@]1(C)[C@H](NC(=O)c1cnccn1)c1ccccc1", "Potency": "5.01 µM (active)"}, {"smiles": "CCCC/C=C/C(NC(=O)c1cccs1)c1ccccc1", "note": "(stereo not given)", "Potency": "0.316 µM (active)"}, {"smiles": "COc1cc([C@H]2c3cc4c(cc3[C@@H](O)[C@@H]3COC(=O)[C@H]23)OCO4)cc(OC)c1OC", "Potency": "6.31 µM (active)"}, {"smiles": "CCC/C=C(\\CCC)C(NS(=O)(=O)c1ccc(C(F)(F)F)cc1)c1ccc(C(=O)OC)cc1", "note": "(stereo not given)", "Potency": "3.16 µM (active)"}, {"smiles": "Cn1ccc(O)c(C#N)c1=O", "activity change, negative = inhibition": 0.213}, {"smiles": "CC(C)C[C@@H](CC(=O)N[C@@H](CCC(=O)O)CC(=O)O)NC(=O)[C@@H]1CCCC[C@H]1NC(=O)C[C@H](CCCN)NC(=O)C[C@H](Cc1c[nH]c2ccccc12)NC(=O)[C@@H]1CCCC[C@H]1N", "activity change, negative = inhibition": 1.07}, {"smiles": "O=c1c(O)c(-c2ccccc2)oc2cc(O)cc(O)c12", "Potency": "3.16 µM (active)"}, {"smiles": "CCC/C=C(\\CCC)C(NS(=O)(=O)c1cccc2cccnc12)c1ccc(C(=O)OC)cc1", "note": "(stereo not given)", "Potency": "1.58 µM (active)"}, {"smiles": "COC(=O)[C@@]1(Cc2ccc(F)cc2)[C@H]2c3cc(C(=O)N4CCCC4)n(Cc4ccc(C)o4)c3C[C@H]2CN1C(=O)c1ccccc1", "Potency": "3.98 µM (active)"}, {"smiles": "CCCC[C@@H]1C[C@H]1C(NC(=O)c1ccco1)c1ccc(-c2ccccc2)cc1", "note": "(stereo not given in full)", "Potency": "3.16 µM (active)"}, {"smiles": "Cc1cc(C(=O)N[C@H](c2ccccc2)[C@@]2(C)C[C@@H]2[C@@H](C)C(=O)Nc2ccc3ccccc3c2)n(C)n1", "Potency": "7.94 µM (active)"}, {"smiles": "C=C/C(=C\\C)C[C@@H](CC(=O)N[C@@H](CCC(=O)O)CC(=O)O)NC(=O)[C@@H]1CNCC[C@H]1NC(=O)C[C@@H](NC(=O)C[C@H](Cc1ccccc1)NC(=O)[C@@H]1CCCC[C@H]1N)C(C)C", "activity change, negative = inhibition": -21.6}, {"smiles": "CC(C)C[C@@H](CC(=O)N[C@H](CC(=O)N[C@@H]1CCNC[C@H]1C(=O)N[C@H](CC(=O)N[C@@H](CCC(=O)O)CC(=O)O)Cc1ccccc1)C(C)C)NC(=O)[C@@H]1CNCC[C@H]1N", "activity change, negative = inhibition": -24.1}]}]}
